Experimental data published in the supplement of paper PMC12340641.
Whole data set: some 1,000 compounds, median “relative growth in counter assay (no AraC = 100%, AraC + DMSO = 0%)” near -1.1, cut for the highest 2% near 20. What follows is part of a selection rich in the highest values, with near analogues and random picks from the rest.

test system: HEK293FT dCK*-only; assay: relative growth in counter assay (no AraC = 100%, AraC + DMSO = 0%); higher = more growth rescue independent of IKZF1; settings: compound concentration: 5 uM; AraC concentration: 0.3 uM; overnight pretreatment + 4 days AraC
Method: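 Growth recovery screen of the molecular-glue-like (Specs) library. HEK293FT cells expressing a dCK*-IKZF1 fusion (primary) or dCK* alone (counter) were pretreated overnight with compound at 5 uM, then given 0.3 uM AraC for 4 days. Hoechst nuclei were counted by imaging. Primary: normalised to pomalidomide (100%) and DMSO (0%), mean of 2 replicates. Counter: normalised to no-AraC (100%) and AraC+DMSO (0%), single replicate.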

Point of comparison: O=C1c2ccc(Oc3ccc(NC(=O)C(F)(F)F)cc3)cc2C(=O)N1c1ccc(O)cc1, “relative growth in counter assay” value -3.44%. Against it:
- O=C(C1CCCCC1)N1CCOC(c2cccc(Nc3nccs3)n2)C1 (stereo not drawn) — lower, -5.66%
- O=[N+]([O-])c1ccc(S(=O)(=O)Nc2ccccn2)cc1 — higher, -0.83%
- CC(=O)Nc1cccc(-c2csc(Nc3cccc(C)n3)n2)c1 — higher, 5.94%
- CC(=O)Nc1ccc(-c2csc(Nc3ccccn3)n2)cc1 — higher, 15.7%
- Cc1ccc(Nc2nc(-c3sc(NC(=O)c4ccccc4)nc3C)cs2)nc1 — higher, 74.3%
- CC(=O)Nc1ccc(-c2csc(Nc3ccc(Cl)cn3)n2)cc1 — lower, -4.91%
- CC(=O)Nc1ccc(-c2csc(Nc3cccc(C)n3)n2)cc1 — higher, 5.34%
- CC(=O)N1CCCC(c2csc(Nc3ccc(C)cn3)n2)C1 (stereo not drawn) — higher, 2.06%
- Cc1ccnc(Nc2nc(-c3sc(NC(=O)c4ccccc4)nc3C)cs2)c1 — higher, 68.2%
- CC(=O)N1CCCC1c1csc(Nc2ccccn2)n1 (stereo not drawn) — higher, 6.68%
- Cc1cccc(Nc2nc(-c3sc(NC(=O)c4ccccc4)nc3C)cs2)n1 — higher, 60.5%
- COc1cccc(OC)c1C(=O)Nc1ccc(S(=O)(=O)Nc2nccc(C)n2)cc1 — higher, -1.58%
- CC1CCc2cc(F)ccc2N1C(=O)CSc1nnc2c(n1)[nH]c1ccccc12 (stereo not drawn) — higher, 6.61%
- O=C(NCc1cnc(Nc2cccc(C3CCN(C(=O)C4CCCCC4)CC3)n2)s1)c1cccc(F)c1 — lower, -9.34%
- CC(C)(N)C(=O)N1CCC(c2cccc(Nc3ncc(-c4cccnc4)s3)n2)CC1 — lower, -23.8%
- CCCc1cnc(Nc2cccc(C3CCN(C(=O)[C@@H](N)C(C)O)CC3)n2)s1 (stereo partly drawn) — lower, -24.9%
- Cc1ccc(CC(=O)N2CCOC(c3cccc(Nc4nccs4)n3)C2)cc1C (stereo not drawn) — lower, -4.97%
- COc1ccc(C(=O)Nc2ccc(S(=O)(=O)Nc3cc(C)nc(C)n3)cc2)cc1 — lower, -14%
- Nc1ccc(C(=O)N2CCCC2c2cccc(Nc3nccs3)n2)cn1 (stereo not drawn) — higher, -0.6%
- O=C(O)CCOCCOCCNc1ccc2c(c1)C(=O)N(C1CCC(=O)NC1=O)C2=O (stereo not drawn) — higher, -0.35%
- O=[N+]([O-])c1ccc(S(=O)(=O)Nc2ccc(S(=O)(=O)Nc3ncccn3)cc2)cc1 — higher, 0.33%
- CC(C)(C)N1CC(C(=O)Nc2ccc(S(=O)(=O)Nc3ncccn3)cc2)CC1=O (stereo not drawn) — higher, 4.79%
- COC1CCCC(C(=O)N2CCOC(c3cccc(Nc4ncc(C)s4)n3)C2)C1 (stereo not drawn) — lower, -9.41%
- CCOCCC(=O)Nc1ccc(S(=O)(=O)Nc2ncccn2)cc1 — higher, 3.97%
- Cc1cc(NS(=O)(=O)c2ccc(NC(=O)COc3ccc(C(C)C)cc3)cc2)nc(C)n1 — higher, -0.57%
- Cc1cccc(OCC(=O)Nc2ccc(S(=O)(=O)Nc3nc(C)cc(C)n3)cc2)c1 — lower, -12%
- CN(CC(=O)N1CCOC(c2cccc(Nc3nccs3)n2)C1)Cc1ccccc1F (stereo not drawn) — higher, 0.79%
- CC(C)c1cnc(Nc2cccc(C3CCN(C(=O)C4CCCCC4)CC3)n2)s1 — higher, 11%
- COc1cccc(C(=O)Nc2ccc(S(=O)(=O)Nc3cc(C)nc(C)n3)cc2)c1 — higher, 0.7%
- COc1ccc(NC(=O)CN2CCC(c3cccc(Nc4nc(C)cs4)n3)CC2)cc1 — higher, 13.8%
- O=C1CCC(N2C(=O)c3cccc(N4CCC(C(=O)O)CC4)c3C2=O)C(=O)N1 (stereo not drawn) — higher, 3.86%
- Cc1cc(C)nc(NS(=O)(=O)c2ccc(NC(=O)CCN3C(=O)c4ccccc4C3=O)cc2)n1 — lower, -7.05%
- Cc1csc(Nc2cccc(C3CCCN3C(=O)c3cn4cc(Cl)ccc4n3)n2)n1 (stereo not drawn) — higher, 22.3%
- Cc1csc(Nc2cccc(C3CCCN3C(=O)c3ccc4[nH]c(C(C)C)nc4c3)n2)n1 (stereo not drawn) — higher, 30.5%
- Cc1csc(Nc2cccc(C3CCCN3C(=O)c3ccc4c(c3)CCCN4C)n2)n1 (stereo not drawn) — higher, 13.3%
- Cc1csc(Nc2cccc(C3CCCN3C(=O)c3cnc(C)nc3C)n2)n1 (stereo not drawn) — lower, -4.08%
- Cc1ccc2[nH]nc(C(=O)N3CCCC3c3cccc(Nc4nc(C)cs4)n3)c2c1 (stereo not drawn) — higher, 2.1%
- CC(=O)N1CCCC1c1cccc(Nc2nc(C)cs2)n1 (stereo not drawn) — lower, -5.77%
- COc1ccc(C(=O)Nc2ccc(S(=O)(=O)Nc3ncccn3)cc2)cc1OC — higher, -2.72%
- Cc1ccc(Oc2ccc3c(c2)C(=O)N(c2ccc(C(N)=O)cc2)C3=O)cc1C — higher, 3.9%
- COc1ccc2[nH]c3nc(SCC(=O)Nc4cccc(F)c4)nnc3c2c1 — lower, -13.9%
- COc1ccc(C(=O)Nc2ccc(S(=O)(=O)Nc3nccc(C)n3)cc2)cc1 — lower, -6.7%
- Cc1cnc(Nc2cccc(C(CO)C3CCN(C(=O)c4cccc(Cl)c4F)CC3)n2)s1 (stereo not drawn) — higher, -1.22%
- Cc1cnc(Nc2cccc(C3CN(C(=O)C(C)(C)C)CCO3)n2)s1 (stereo not drawn) — lower, -10.3%
- CCCc1cnc(Nc2cccc(C3CCN(C(=O)[C@@H]4CCCCN4)CC3)n2)s1 — lower, -21.3%
- COc1ccc(Cl)cc1NC(=O)CSc1nnc2c(n1)[nH]c1ccc(F)cc12 — higher, 5.27%
- COc1ccc(N2C(=O)c3ccc(Oc4ccccc4)cc3C2=O)cc1 — lower, -22.4%
- CCC(C)C(=O)Nc1ccc(S(=O)(=O)Nc2nccc(C)n2)cc1 (stereo not drawn) — lower, -7.22%
- COc1cc(NS(=O)(=O)c2ccc(Nc3nc(-c4c(C)nc5ncccn45)cs3)cc2)nc(OC)n1 — higher, 2.39%
- CCCCc1cnc(Nc2cccc(C3CCN(C(=O)C(C)(C)NC(=O)COC)CC3)n2)s1 — lower, -10.6%
- COc1cccc(CC(=O)N2CCC(c3cccc(Nc4nc(C)c(C)s4)n3)CC2)c1 — higher, 2.52%
- Cc1ccnc(NS(=O)(=O)c2ccc(NC(=O)c3ccco3)cc2)n1 — higher, 3.62%
- NCC(=O)N1CCC(c2cccc(Nc3ncc(Cl)s3)n2)CC1 — lower, -23.9%
- COc1ccc(N2CC(C(=O)Nc3ccc(S(=O)(=O)Nc4nc(C)cc(C)n4)cc3)CC2=O)cc1 (stereo not drawn) — higher, 7.32%
- Cc1ccnc(NS(=O)(=O)c2ccc(NC(=O)C3c4ccccc4Oc4ccccc43)cc2)n1 — lower, -3.45%
- COc1ccc(Br)cc1/C=N/NS(=O)(=O)c1ccccc1 — lower, -21.2%
- Cc1nc(Nc2cccc(C3CN(C(=O)c4cn5cccc(C)c5n4)CCO3)n2)sc1C (stereo not drawn) — higher, 2.16%
- CNC(=O)C1(c2cccc(Nc3ncc(C)s3)n2)CCN(C(=O)C2CCCCC2)CC1 — lower, -21.2%
- Cc1cc(C)nc(NS(=O)(=O)c2ccc(NC(=O)CSc3nnnn3-c3ccccc3)cc2)n1 — higher, 1.47%
- CC(C)CC(=O)N1CCCC1c1csc(Nc2ccccn2)n1 (stereo not drawn) — lower, -4%
- Cc1cnc(Nc2cccc(C3CCN(C(=O)C4(NC(=O)C(C)C)CCCCC4)CC3)n2)s1 — lower, -24.4%
- CC(=O)Nc1ccc(S(=O)(=O)Nc2ccccn2)cc1 — lower, -7.51%
- CC(=O)Nc1ccc(S(=O)(=O)N(Cc2ccccc2)c2ccccn2)cc1 — higher, 21%
- CC(=O)Nc1ccc(S(=O)(=O)Nc2ncccn2)cc1 — higher, -1.98%
- CC1(C)C=C(CC(=O)N2CCOC(c3cccc(Nc4nccs4)n3)C2)CC(C)(C)N1 (stereo not drawn) — higher, 6.81%
- O=C(CN1C(=O)c2ccccc2C1=O)Nc1ccc(S(=O)(=O)Nc2ncccn2)cc1 — higher, -1.34%
- CCCOc1ccccc1C(=O)Nc1ccc(S(=O)(=O)Nc2nc(C)cc(C)n2)cc1 — higher, 2.83%
- CCCc1cnc(Nc2cccc(C3CCN(C(=O)C4CCCCN4CCO)CC3)n2)s1 (stereo not drawn) — lower, -7.08%
- Cc1cnc(Nc2cccc(C3CCN(CC(=O)N(C)C4CCCCC4)CC3)n2)s1 — lower, -15.6%
- Cc1cc(C)nc(NS(=O)(=O)c2ccc(NC(=O)C(C)C)cc2)n1 — higher, 2.66%
- Cc1cc(C)cc(OCC(=O)Nc2ccc(S(=O)(=O)Nc3cc(C)nc(C)n3)cc2)c1 — higher, 7.68%
- Cc1ccc(Cl)cc1NC(=O)CSc1nnc2c(n1)[nH]c1ccc(F)cc12 — higher, -2.7%
- COc1ccc(CCC(=O)N2CCOC(c3cccc(Nc4ncc(C)s4)n3)C2)cc1 (stereo not drawn) — higher, 9.66%
- COc1cccc(CCC(=O)N2CCOC(c3cccc(Nc4ncc(C)s4)n3)C2)c1 (stereo not drawn) — higher, 6.36%
- Cc1csc(Nc2cccc(C3CN(C(=O)CCCc4ccc(F)cc4)CCO3)n2)n1 (stereo not drawn) — higher, 36.2%
- Cc1csc(Nc2cccc(C3CN(C(=O)CCc4nc(C)no4)CCO3)n2)n1 (stereo not drawn) — higher, 4.72%
- COc1ccc(CCC(=O)N2CCOC(c3cccc(Nc4nc(C)cs4)n3)C2)cc1 (stereo not drawn) — higher, 19.5%
- COCC(=O)N1CCOC(c2cccc(Nc3nc(C)cs3)n2)C1 (stereo not drawn) — higher, 2.47%
- CC(=O)N1CCC(c2csc(Nc3ccc(F)cn3)n2)CC1 — higher, 4.68%
- CCCCc1cnc(Nc2cccc(C3CCN(C(=O)[C@@H]4CCCN4CCO)CC3)n2)s1 — higher, 2.3%
- CC(C)c1ccc(OCC(=O)Nc2ccc(S(=O)(=O)Nc3ccccn3)cc2)cc1 — higher, 4.55%
- O=C(Nc1ccc(S(=O)(=O)Nc2ncccn2)cc1)Oc1ccccc1 — higher, -1.98%
- Cc1cc(NS(=O)(=O)c2ccc(NC(=O)c3cc4ccccc4o3)cc2)nc(C)n1 — higher, -3.17%
- Cc1nc(Nc2cccc(C3CCCN3C(=O)c3cc4ccc(F)cc4[nH]3)n2)sc1C (stereo not drawn) — higher, 9.01%
- O=C(CS(=O)(=O)c1ccccc1)Nc1ccc(S(=O)(=O)Nc2ncccn2)cc1 — higher, 8.67%
- O=C(Nc1ccc(S(=O)(=O)Nc2ccccn2)cc1)c1cccc(Cl)c1 — higher, -0.42%
- O=C(O)CCCCCNc1cccc2c1C(=O)N(C1CCC(=O)NC1=O)C2=O (stereo not drawn) — higher, 1.33%
- CCCc1cnc(Nc2cccc(C3CCN(C(=O)C4CCCCC4)CC3)n2)s1 — lower, -19.4%
- COCC(C)NC(=O)CN1CCC(c2cccc(Nc3nccs3)n2)CC1 (stereo not drawn) — higher, -1.53%
- Cc1cnc(Nc2cccc(C3CCN(CC(=O)Nc4c(F)cccc4F)CC3)n2)s1 — lower, -16.6%
- Cc1nc(Nc2cccc(C3CCN(CC(=O)N4CCC(C)CC4)CC3)n2)sc1C — higher, 26.6%
- Cc1cnc(Nc2cccc(C3CCN(CC(=O)N4CCC(C)CC4)CC3)n2)s1 — lower, -9.8%
- COCC(C)NC(=O)CN1CCC(c2cccc(Nc3nc(C)c(C)s3)n2)CC1 (stereo not drawn) — higher, 25.6%
- COCC(C)NC(=O)CN1CCC(c2cccc(Nc3ncc(C)s3)n2)CC1 (stereo not drawn) — higher, -1.08%
- Cc1cnc(NC(=O)CN2CCC(c3cccc(Nc4ncc(C)s4)n3)CC2)s1 — lower, -16.5%
- Cc1cnc(NC(=O)CN2CCC(c3cccc(Nc4nc(C)c(C)s4)n3)CC2)s1 — higher, 24.2%
- Cc1nc(Nc2cccc(C3CN(CC(=O)N4CCC(C)CC4)CCO3)n2)sc1C (stereo not drawn) — higher, 7.05%
